Assay results from PubChem BioAssay.
The source made the active and inactive calls.

Tests used:
[1] = system: Plasmodium falciparum Sir2 (PF13_0152, Sir2A); test: Plasmodium falciparum Sir2A binding compounds – biochemical, small-molecule microarray, 635 nm fluorescence, primary screen (AID 1098); conditions: fluorescence 635 nm, higher = more signal;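 also: score merges spot fluorescence intensity with its signal-to-noise ratio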
[2] = probe aDKK1 binding to arrayed compounds – biochemical, biotinylated probe, 635/667 nm fluorescence, primary screen (AID 1099); conditions: small-molecule microarray, higher = more signal;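 also: score merges 667nm spot fluorescence with signal to noise across triplicate slides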
[3] = probe aCHRDL2 binding to arrayed compounds – biochemical, biotinylated probe, 635/667 nm fluorescence, primary screen (AID 1100); conditions: small-molecule microarray, higher = more signal
[4] = change in splice reporter luminescence, either direction, cell-based, HEK293, spliceosome inhibition project, primary screen (AID 1101); conditions: HEK293 splicing luciferase reporter, 24 h, higher = more signal, called active from +8 up or from −8 down;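 also: HEK293 cells carrying a splicing-competent luciferase reporter gene; test concentration not given here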
[5] = target: Fibroblast growth factor 10 (Homo sapiens) (UniProt O15520); test: compounds binding fibroblast growth factor 10 – biochemical, small-molecule microarray, 635 nm fluorescence, primary screen (AID 1102); conditions: FGF10 binding, fluorescence 635 nm, higher = more signal
[6] = system: glycogen synthase kinase-3 (GSK3A per assay name; protocol says GSK3B); test: compounds binding glycogen synthase kinase-3 – biochemical, small-molecule microarray, 635 nm fluorescence, GSK3A, primary screen (AID 1103); conditions: fluorescence 635 nm, higher = more signal; also: the record names both GSK3A and GSK3B
[7] = target: Epidermal growth factor receptor (Homo sapiens) (UniProt P00533); test: compounds binding epidermal growth factor receptor – biochemical, small-molecule microarray, 635 nm fluorescence, primary screen (AID 1104); conditions: EGFR binding, higher = more signal;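 also: score merges 667 nm emission intensity with spot signal to noise over triplicate slides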
[8] = target: Follistatin-related protein 3 (Homo sapiens) (UniProt O95633); test: compounds binding follistatin-related protein 3 – biochemical, small-molecule microarray, 635 nm fluorescence, primary screen (AID 1105); conditions: FSTL3 binding, higher = more signal;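 also: score merges emission near 667 nm and signal to noise per printed spot across three slides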
[9] = target: Dickkopf-related protein 1 (Homo sapiens) (UniProt O94907); test: small molecules binding DKK1 protein – biochemical, small-molecule microarray, 635 nm fluorescence scan, primary screen (AID 1106); conditions: higher = more signal;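 also: score merges emission near 667 nm with signal to noise over three replicate slides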
[10] = system: Inhibin beta A chain (activin A); test: small molecules binding activin A – biochemical, small-molecule microarray, 635 nm fluorescence scan, primary screen (AID 1107); conditions: INHBA, higher = more signal;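 also: mouse activin A protein probed at 4.33 µg/mL on printed slides; score merges bound-protein fluorescence near 667 nm with spot signal-to-noise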
[11] = system: Human papillomavirus type 1a protein E7 (residues 44-93); test: small molecules binding HPV E7 44-93 – biochemical, small-molecule microarray, residues 44-93, 635 nm fluorescence, primary screen (AID 1108); conditions: fluorescence 635 nm, higher = more signal;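 also: E7 fragment applied at 1 µg/mL in TBST for 1 h at 4 C; score combines spot fluorescence with its signal to noise ratio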
[12] = hepatitis C replication reporter changes, two-sided – Huh7 cells, luciferase reporter, HCV replication inhibitor project, primary screen (AID 1109); conditions: Huh7 HCV replicon luciferase reporter, 48 h; higher = more signal;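 also: huh7 hepatoma cells harbouring a luciferase neomycin HCV replicon reporter; luciferase luminescence as measure of HCV replicon replication; test concentration not given here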
[13] = target: Left-right determination factor 2 (Homo sapiens) (UniProt O00292); test: small molecules binding LEFTY2 protein – biochemical, small-molecule microarray, 635 nm fluorescence scan, primary screen (AID 1110); conditions: higher = more signal
[14] = target: Calmodulin-1 (Homo sapiens) (UniProt P0DP23); test: small molecules binding calmodulin-1 with EGTA – biochemical, small-molecule microarray, Cy5-labelled CALM1, profiling panel (AID 1111); conditions: Cy5-CALM1 binding fluorescence, higher = more signal;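 also: labelled calmodulin applied in Tris saline Tween buffer holding calcium plus EGTA and DTT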
[15] = target: Calmodulin-1 (Homo sapiens) (UniProt P0DP23); test: small molecules binding Ca-loaded calmodulin-1 – biochemical, small-molecule microarray, Cy5-labelled CALM1, plus calcium, artefact control for SMM control-protein annotation, profiling panel (AID 1112); conditions: Cy5-CALM1 binding fluorescence, higher = more signal;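 also: score merges spot fluorescence with signal to noise from triplicate slides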
[16] = probe aWnt5a binding to arrayed compounds – biochemical, biotinylated probe, 635/667 nm fluorescence, primary screen (AID 1113); conditions: small-molecule microarray, higher = more signal;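 also: score merges 667 nm fluorescence intensity with signal-to-noise per printed feature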
[17] = probe aShh binding to arrayed compounds – biochemical, biotinylated probe, 635/667 nm fluorescence, primary screen (AID 1114); conditions: small-molecule microarray, higher = more signal;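 also: probe is biotin-labelled aShh protein from a stem cell growth factor screen; measures binding of labelled protein to compounds printed on the slide; score merges feature fluorescence at 667 nm with signal-to-noise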
[18] = probe aNog binding to arrayed compounds – biochemical, biotinylated probe, 635/667 nm fluorescence, primary screen (AID 1115); conditions: small-molecule microarray, higher = more signal;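 also: probe is biotinylated aNog protein used at 0.15 µg/mL for 1 h at 4 C; z-score combines 667 nm fluorescence of each spot with its signal to noise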
[19] = target: Torsin-1A-interacting protein 1 (Homo sapiens) (UniProt Q5JTV8); test: compound microarray binding of lysate hLAP1 – cell lysate, small-molecule microarray, COS7 lysate, 635/667 nm fluorescence, primary screen (AID 1116); conditions: 635 nm fluorescence, higher = more signal
[20] = target: Alpha-bungarotoxin (Bungarus multicinctus) (UniProt P60615); test: compounds binding labelled alpha-BTX control protein – biochemical, small-molecule microarray, Alexa647 label, 635/667 nm fluorescence, artefact control for SMM control protein annotation, profiling panel (AID 1117); conditions: alpha-BTX-A647 binding fluorescence, higher = more signal
Sequence of Alpha-bungarotoxin (Bungarus multicinctus) (P60615 whole entry, looked up): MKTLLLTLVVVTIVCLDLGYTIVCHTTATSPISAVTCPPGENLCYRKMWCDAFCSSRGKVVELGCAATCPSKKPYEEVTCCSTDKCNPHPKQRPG

Sequence of Follistatin-related protein 3 (Homo sapiens) (O95633 whole entry, looked up): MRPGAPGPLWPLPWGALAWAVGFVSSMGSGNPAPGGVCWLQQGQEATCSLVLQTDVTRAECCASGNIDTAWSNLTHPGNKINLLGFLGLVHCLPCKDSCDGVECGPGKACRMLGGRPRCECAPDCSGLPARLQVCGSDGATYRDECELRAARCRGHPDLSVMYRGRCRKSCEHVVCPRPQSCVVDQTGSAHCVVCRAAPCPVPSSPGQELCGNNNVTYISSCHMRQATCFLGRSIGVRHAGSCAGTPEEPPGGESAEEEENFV
Sequence of Left-right determination factor 2 (Homo sapiens) (O00292 whole entry, looked up): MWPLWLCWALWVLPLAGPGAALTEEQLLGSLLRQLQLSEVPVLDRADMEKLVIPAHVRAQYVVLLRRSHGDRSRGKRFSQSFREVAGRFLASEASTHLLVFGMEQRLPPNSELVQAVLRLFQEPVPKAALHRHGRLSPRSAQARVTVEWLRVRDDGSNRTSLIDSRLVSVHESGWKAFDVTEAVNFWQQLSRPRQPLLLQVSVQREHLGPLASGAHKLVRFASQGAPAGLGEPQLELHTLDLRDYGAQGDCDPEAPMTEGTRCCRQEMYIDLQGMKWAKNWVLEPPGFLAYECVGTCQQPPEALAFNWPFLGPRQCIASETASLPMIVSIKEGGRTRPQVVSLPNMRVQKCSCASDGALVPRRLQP
Sequence of Epidermal growth factor receptor (Homo sapiens) (P00533 whole entry, looked up): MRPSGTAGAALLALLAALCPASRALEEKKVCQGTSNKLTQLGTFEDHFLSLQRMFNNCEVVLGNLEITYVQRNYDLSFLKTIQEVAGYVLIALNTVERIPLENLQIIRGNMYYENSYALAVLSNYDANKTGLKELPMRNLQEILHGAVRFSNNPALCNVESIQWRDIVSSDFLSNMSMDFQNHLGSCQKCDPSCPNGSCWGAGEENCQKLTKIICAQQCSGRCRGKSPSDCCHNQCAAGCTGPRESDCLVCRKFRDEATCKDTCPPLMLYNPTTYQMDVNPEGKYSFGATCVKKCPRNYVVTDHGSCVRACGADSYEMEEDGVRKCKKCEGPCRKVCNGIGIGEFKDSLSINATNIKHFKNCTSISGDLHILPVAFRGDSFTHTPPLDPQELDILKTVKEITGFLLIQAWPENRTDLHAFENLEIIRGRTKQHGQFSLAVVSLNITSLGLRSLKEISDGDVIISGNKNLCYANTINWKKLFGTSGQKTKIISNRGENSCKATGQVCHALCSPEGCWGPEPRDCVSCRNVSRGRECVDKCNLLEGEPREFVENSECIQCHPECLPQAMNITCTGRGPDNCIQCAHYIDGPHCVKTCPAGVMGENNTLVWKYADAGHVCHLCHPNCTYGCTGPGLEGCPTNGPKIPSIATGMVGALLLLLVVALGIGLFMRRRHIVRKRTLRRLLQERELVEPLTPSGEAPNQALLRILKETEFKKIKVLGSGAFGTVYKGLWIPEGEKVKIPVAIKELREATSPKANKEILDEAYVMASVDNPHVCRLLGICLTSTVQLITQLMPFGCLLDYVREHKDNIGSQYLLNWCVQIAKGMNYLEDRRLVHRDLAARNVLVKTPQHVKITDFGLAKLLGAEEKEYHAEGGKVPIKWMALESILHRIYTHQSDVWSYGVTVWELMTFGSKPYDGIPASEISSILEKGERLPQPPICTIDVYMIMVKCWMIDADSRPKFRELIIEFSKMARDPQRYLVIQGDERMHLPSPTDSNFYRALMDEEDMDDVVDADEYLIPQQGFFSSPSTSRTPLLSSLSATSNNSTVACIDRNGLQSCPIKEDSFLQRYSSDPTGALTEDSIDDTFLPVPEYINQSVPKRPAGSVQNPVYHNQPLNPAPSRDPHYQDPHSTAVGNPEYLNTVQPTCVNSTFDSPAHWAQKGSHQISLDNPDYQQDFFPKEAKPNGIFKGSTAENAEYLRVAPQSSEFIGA
Sequence of Torsin-1A-interacting protein 1 (Homo sapiens) (Q5JTV8 whole entry, looked up): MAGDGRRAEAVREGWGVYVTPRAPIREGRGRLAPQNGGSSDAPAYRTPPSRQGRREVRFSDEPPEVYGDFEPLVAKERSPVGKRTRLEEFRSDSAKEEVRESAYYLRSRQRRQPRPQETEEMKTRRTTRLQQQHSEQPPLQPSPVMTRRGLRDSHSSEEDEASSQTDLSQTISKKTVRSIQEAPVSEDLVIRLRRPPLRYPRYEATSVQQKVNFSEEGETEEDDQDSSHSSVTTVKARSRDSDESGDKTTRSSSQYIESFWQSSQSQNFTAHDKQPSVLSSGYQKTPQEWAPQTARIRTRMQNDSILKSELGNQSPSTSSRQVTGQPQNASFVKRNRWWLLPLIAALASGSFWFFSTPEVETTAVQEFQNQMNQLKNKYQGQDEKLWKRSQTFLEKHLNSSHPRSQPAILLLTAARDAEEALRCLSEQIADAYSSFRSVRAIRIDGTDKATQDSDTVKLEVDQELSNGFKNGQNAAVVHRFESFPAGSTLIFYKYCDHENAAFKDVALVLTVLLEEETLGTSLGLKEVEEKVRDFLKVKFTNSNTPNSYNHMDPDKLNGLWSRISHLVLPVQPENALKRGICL
Sequence of Dickkopf-related protein 1 (Homo sapiens) (O94907 whole entry, looked up): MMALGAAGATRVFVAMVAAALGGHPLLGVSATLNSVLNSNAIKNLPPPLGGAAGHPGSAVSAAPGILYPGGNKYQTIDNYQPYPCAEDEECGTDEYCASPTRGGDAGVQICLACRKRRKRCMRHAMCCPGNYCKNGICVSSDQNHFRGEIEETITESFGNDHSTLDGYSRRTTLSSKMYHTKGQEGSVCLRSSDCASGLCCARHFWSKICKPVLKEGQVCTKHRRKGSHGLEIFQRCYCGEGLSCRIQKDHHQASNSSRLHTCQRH
Sequence of Fibroblast growth factor 10 (Homo sapiens) (O15520 whole entry, looked up): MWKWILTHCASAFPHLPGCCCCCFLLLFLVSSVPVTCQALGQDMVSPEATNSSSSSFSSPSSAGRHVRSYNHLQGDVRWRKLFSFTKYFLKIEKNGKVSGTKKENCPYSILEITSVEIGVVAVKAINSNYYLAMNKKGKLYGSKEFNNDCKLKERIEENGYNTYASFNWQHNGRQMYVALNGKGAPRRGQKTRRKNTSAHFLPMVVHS

## CO[C@H]1COC(=O)[C@H](C)NC(=O)CC=C[C@@H](C)[C@H](NS(=O)(=O)c2ccc(C)cc2)COC(=O)CC=C[C@@H]1C
[1]
  composite z-score: 0.997
[2]
  composite z-score: -0.667
[3]
  composite z-score: -1.28
[4]
  z-score: -0.489 (inactive)
[5]
  composite z-score: 0.27
[6]
  composite z-score: -0.0078
[7]
  composite z-score: 0.778
[8]
  composite z-score: 0.956
[9]
  composite z-score: 0.979
[10]
  composite z-score: 1.47
[11]
  composite z-score: -0.9
[12]
  z-score: -0.05
[13]
  composite z-score: 0.285
[14]
  composite z-score: -1.11
[15]
  composite z-score: -1.46
[16]
  composite z-score: -0.137
[17]
  composite z-score: -0.0709
[18]
  composite z-score: -0.12
[19]
  composite z-score: 0.368
[20]
  composite z-score: -0.555

## CO[C@H]1COC(=O)[C@@H](C)NC(=O)CC=C[C@@H](C)[C@H](OC)COC(=O)CC=C[C@@H]1C
[1]
  composite z-score: -1.61
[2]
  composite z-score: -0.994
[3]
  composite z-score: -1.7
[4]
  z-score: -1.59 (inactive)
[5]
  composite z-score: 0.518
[6]
  composite z-score: 0.442
[7]
  composite z-score: -0.805
[8]
  composite z-score: 1.34
[9]
  composite z-score: 1.2
[10]
  composite z-score: 1.62
[11]
  composite z-score: -0.0307
[12]
  z-score: -0.355
[13]
  composite z-score: 1.39
[14]
  composite z-score: -1.88
[15]
  composite z-score: -2.99
[16]
  composite z-score: -0.202
[17]
  composite z-score: -0.153
[18]
  composite z-score: -0.559
[19]
  composite z-score: -0.0099
[20]
  composite z-score: -1.47

## COCCOC(=O)N1C(=O)[C@@]2(c3cc(C#CC4=CCCCC4)ccc31)[C@H](C(=O)NC[C@H](O)c1ccccc1)[C@H]1C(=O)O[C@H](c3ccccc3)[C@H](c3ccccc3)N1[C@@H]2c1ccccc1OCCO
[1]
  composite z-score: 1.28
[2]
  composite z-score: 0.659
[3]
  composite z-score: 0.635
[4]
  z-score: -1.5 (inactive)
[5]
  composite z-score: 0.533
[6]
  composite z-score: 1.05
[7]
  composite z-score: 0.366
[8]
  composite z-score: 1.08
[9]
  composite z-score: 0.599
[10]
  composite z-score: 1.13
[11]
  composite z-score: 0.453
[12]
  z-score: -3.01
[13]
  composite z-score: 0.394
[14]
  composite z-score: 1.43
[15]
  composite z-score: 0.635
[16]
  composite z-score: 0.0246
[17]
  composite z-score: 0.443
[18]
  composite z-score: 0.216
[19]
  composite z-score: 0.814
[20]
  composite z-score: 2.18

## COCCCNC(=O)[C@@H]1c2ccccc2C(=O)N(CC23CC4CC(CC(C4)C2)C3)[C@H]1c1ccc(CO)cc1
[1]
  composite z-score: 0.0881
[2]
  composite z-score: 0.884
[3]
  composite z-score: 0.97
[4]
  z-score: -1.1 (inactive)
[5]
  composite z-score: 0.37
[6]
  composite z-score: 0.623
[7]
  composite z-score: 0.215
[8]
  composite z-score: 0.296
[9]
  composite z-score: 0.427
[10]
  composite z-score: 0.911
[11]
  composite z-score: 0.666
[12]
  z-score: -1.57
[13]
  composite z-score: -0.191
[14]
  composite z-score: 0.879
[15]
  composite z-score: 0.803
[16]
  composite z-score: -0.0405
[17]
  composite z-score: 0.778
[18]
  composite z-score: 0.0051
[19]
  composite z-score: 0.926
[20]
  composite z-score: 0.253

## C[C@]1(C(=O)NCCN2CCOCC2)c2ccccc2C(=O)N(Cc2ccccc2)[C@H]1c1ccc(CO)cc1
[1]
  composite z-score: 1.59
[2]
  composite z-score: -0.082
[3]
  composite z-score: 0.606
[4]
  z-score: -0.675 (inactive)
[5]
  composite z-score: -0.632
[6]
  composite z-score: -0.748
[7]
  composite z-score: -0.491
[8]
  composite z-score: -0.824
[9]
  composite z-score: -0.396
[10]
  composite z-score: 0.519
[11]
  composite z-score: -0.474
[12]
  z-score: -0.326
[13]
  composite z-score: -1.01
[14]
  composite z-score: -0.193
[15]
  composite z-score: 0.349
[16]
  composite z-score: 0.763
[17]
  composite z-score: 0.163
[18]
  composite z-score: -0.195
[19]
  composite z-score: -0.705
[20]
  composite z-score: 0.0519
